Experimental data taken from PubChem BioAssay (NCI).
About 83,000 compounds went through this panel and 20% of them were active in at least one assay; those are over-represented in the sample as a whole.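 Step 1: grow cells in 96-well plates. Step 2: add test compound at a single concentration. Step 3: incubate 48 h. Step 4: record percent growth.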 Values without a mark were called inactive. Active and inactive are the calls of the source. Rule for the calls: active = growth percent below 10; inactive = the rest.

The compounds below were run on OVCAR-4 ovarian (assay: NCI-60 one-dose screen, 48 h (100 = growth as untreated, 0 = no growth, -100 = all killed)). Conditions: 10 µM unless noted.
Work on `CCC(c1ccccc1)C(CC)c1ccc(O)c(O)c1` (stereo unspecified) yielded a growth of 82.4%.
`CN1CCN(c2ccc3nc(-c4ccc5nc(-c6ccc(OCCC(C)(C)C)cc6)[nH]c5c4)[nH]c3c2)CC1` was tested, and the growth was 81.2%.
`NC(N)=Nc1ccc(S(=O)(=O)O)cc1` showed a growth of 95.5%.
Work on `O=C(/C=C/c1cc2ccccc2[nH]c1=O)/C=C/c1cc2ccccc2[nH]c1=O` yielded a growth of 38.3%.
`Nc1ccc(Nc2nccc(-c3ccc4ccccc4c3)n2)cc1` was tested, and the growth was 56.4%.
`C=C1CCC2C3(C)COC(c4ccc(OC)cc4Br)OC3CCC2(C)C1/C=C/C1=CCOC1=O` (stereo unspecified) showed a growth of 67.9%.
Work on `CCC(=O)Oc1ccc(/C(=C(\C)c2ccccc2)c2ccc(OCCN(CC)CC)cc2)cc1` yielded a growth of 87.5%.
`CC(=O)/C(=C/c1cccc(Cl)c1)C(=O)c1ccccc1` showed a growth of 89.6%.
Work on `NS(=O)(=O)c1ccc(-n2ncc3c(=O)[nH]c(CN4CCN(c5cc6c(cc5F)c(=O)c(C(=O)O)cn6C5CC5)CC4)nc32)cc1` yielded a growth of 104%.
With `COc1ccc(-c2nn(-c3ccccc3)cc2/C=C2\SC(=O)NC2=O)cc1` the growth was 89.5%.
Work on `O=C(COc1cccc(/C=C2/Oc3ccccc3C2=O)c1)Nc1nccs1` yielded a growth of 87.5%.
Work on `CN1CCN(Cc2ccc(NC(=O)c3[nH]ncc3Nc3ncnc4sccc34)cc2)CC1` yielded a growth of 10.2%.
`CC1=N/C(=C\c2cccc(Br)c2)C(=O)O1` showed a growth of 110%.
With `COc1cc(C(=O)/C=C/c2c(C)n([O-])c3ccc(C)cc3[n+]2=O)cc(OC)c1OC` the growth was 36.9%.
With `CCN(CC)CC#CCOC(=O)[C@]1(C)CCC[C@@]2(C)[C@H]1CC(C=O)=C1C=C(C(C)C)CC[C@@H]12` the growth was 69.5%.
`C=C1CCC2C3(C)COC(c4ccccc4Br)OC3CCC2(C)C1C/C=C1/C(=O)OCC1OC(C)=O` (stereo unspecified) was tested, and the growth was -62.2% (active).
`CCOC(=O)C(=Cc1ccccc1F)C(=O)OCC` was tested, and the growth was 97%.
`Cn1c2ccccc2c2c3c(c4c5ccccc5n(CCCCCC#N)c4c21)C(=O)N(O)C3=O` gave a growth of 28.4%.
For `CC(=O)C1=C(O)C=C2Oc3c(C(=O)/C=C/c4c(Cl)cccc4Cl)c(O)c(C)c(O)c3[C@]2(C)C1=O`, the growth was 7.41% (active).
`Oc1ccc(Nc2nccc(-c3ccc4ccccc4c3)n2)cc1` gave a growth of 65.5%.
In the case of `COc1ccc(C(=O)/C=C/c2cc3ccccc3[nH]c2=O)cc1`, the growth is reported as 58.6%.
`C[C@@]1(N2C(=O)OC[C@@H]2c2ccccc2)C(=O)N([C@H](CC(=O)N2CCC(N3CCCCC3)CC2)C(=O)NCc2cccc(C(F)(F)F)c2)[C@@H]1/C=C/c1ccccc1` was tested, and the growth was 66.3%.
`CCOC(=O)c1cnc2ccc(Br)cc2c1Nc1cccc(S(=O)(=O)NC)c1` showed a growth of 82.4%.
With `CCN1CCN(Cc2ccc(NC(=O)Nc3nc4ccc(Oc5ccnc(C(=O)NC)c5)cc4s3)cc2C(F)(F)F)CC1` the growth was -64.1% (active).
With `O=c1c2c3c(sc2n2c(CCl)nnc2n1Cc1ccccc1)CCCC3` the growth was -99.3% (active).
With `COC(=O)[C@H](C(C)C)n1c(=O)c2cc(OC)c(OC)cc2c2cnc3[nH]ccc3c21` the growth was 85%.
With `CC(=O)Oc1ccc(Nc2c3ccccc3nc3ccccc23)cc1` the growth was 13.8%.
`COc1cc(NCCCCN=C(N)NC(N)=NC(C)C)c2ncccc2c1` was tested, and the growth was -9.62% (active).
`CCN(CC)C12CCCCC1(C)C(C#N)(C#N)C(C#N)=C(N)O2` (stereo unspecified) was tested, and the growth was 100%.
`O=C(CNC1C2CC3CC(C2)CC1C3)Sc1nnc2sc3ccccc3n12` (stereo unspecified) was tested, and the growth was 87.6%.
Compound `COc1ccc(-c2c3c(nc4n[nH]c(-c5ccc(Cl)cc5)c24)-c2ccccc2C(=O)C3=O)cc1` has a growth of 23%.
For `O=C(/C=C\c1ccc2ccccc2n1)c1cc(Cl)ccc1O`, the growth was 73.6%.
`O=C1c2cc3c(cc2-c2c1c1cc(Cl)c(Cl)cc1c(=O)n2CCCn1ccnc1)OCO3` was tested, and the growth was 30.1%.
For `CC1(C)CC(=O)C(c2c(-c3ccccc3)[nH]c3[nH]c(=S)[nH]c(=O)c23)=C(O)C1`, the growth was 114%.
In the case of `O=C(/C=C/c1cccc(Br)c1)c1ccccc1`, the growth is reported as 90.6%.
`O=C(CO[N+](=O)[O-])Nc1ccc(C(=O)/C=C/c2ccc(Cl)cc2)cc1` showed a growth of 76.1%.
For `CN(C)c1ccc(/C=C\C2=[N+](C)c3ccccc3C2(C)C)cc1`, the growth was 35.5%.
`COc1ccc(CCN2CC=Cn3c2nc2ccccc2c3=O)cc1` was tested, and the growth was 41.6%.

These compounds were tested on SK-OV-3 ovarian in the same assay as above. Conditions: 10 µM unless noted.
`CCC(c1ccccc1)C(CC)c1ccc(O)c(O)c1` (stereo unspecified) gave a growth of 112%.
`CN1CCN(c2ccc3nc(-c4ccc5nc(-c6ccc(OCCC(C)(C)C)cc6)[nH]c5c4)[nH]c3c2)CC1` gave a growth of 88.8%.
Compound `NC(N)=Nc1ccc(S(=O)(=O)O)cc1` has a growth of 96.7%.
`O=C(/C=C/c1cc2ccccc2[nH]c1=O)/C=C/c1cc2ccccc2[nH]c1=O` was tested, and the growth was 8.82% (active).
`Nc1ccc(Nc2nccc(-c3ccc4ccccc4c3)n2)cc1` gave a growth of 60.7%.
`C=C1CCC2C3(C)COC(c4ccc(OC)cc4Br)OC3CCC2(C)C1/C=C/C1=CCOC1=O` (stereo unspecified) showed a growth of 97.5%.
Compound `CCC(=O)Oc1ccc(/C(=C(\C)c2ccccc2)c2ccc(OCCN(CC)CC)cc2)cc1` has a growth of 91.4%.
`CC(=O)/C(=C/c1cccc(Cl)c1)C(=O)c1ccccc1` was tested, and the growth was 96.3%.
Work on `NS(=O)(=O)c1ccc(-n2ncc3c(=O)[nH]c(CN4CCN(c5cc6c(cc5F)c(=O)c(C(=O)O)cn6C5CC5)CC4)nc32)cc1` yielded a growth of 107%.
`COc1ccc(-c2nn(-c3ccccc3)cc2/C=C2\SC(=O)NC2=O)cc1` showed a growth of 93.3%.
In the case of `O=C(COc1cccc(/C=C2/Oc3ccccc3C2=O)c1)Nc1nccs1`, the growth is reported as 266%.
`CN1CCN(Cc2ccc(NC(=O)c3[nH]ncc3Nc3ncnc4sccc34)cc2)CC1` was tested, and the growth was 31.4%.
`CC1=N/C(=C\c2cccc(Br)c2)C(=O)O1` showed a growth of 102%.
`COc1cc(C(=O)/C=C/c2c(C)n([O-])c3ccc(C)cc3[n+]2=O)cc(OC)c1OC` gave a growth of 96%.
Work on `CCN(CC)CC#CCOC(=O)[C@]1(C)CCC[C@@]2(C)[C@H]1CC(C=O)=C1C=C(C(C)C)CC[C@@H]12` yielded a growth of 73.4%.
`C=C1CCC2C3(C)COC(c4ccccc4Br)OC3CCC2(C)C1C/C=C1/C(=O)OCC1OC(C)=O` (stereo unspecified) showed a growth of 52.7%.
`CCOC(=O)C(=Cc1ccccc1F)C(=O)OCC` gave a growth of 106%.
`Cn1c2ccccc2c2c3c(c4c5ccccc5n(CCCCCC#N)c4c21)C(=O)N(O)C3=O` showed a growth of 37.1%.
With `CC(=O)C1=C(O)C=C2Oc3c(C(=O)/C=C/c4c(Cl)cccc4Cl)c(O)c(C)c(O)c3[C@]2(C)C1=O` the growth was -30.9% (active).
With `Oc1ccc(Nc2nccc(-c3ccc4ccccc4c3)n2)cc1` the growth was 57.4%.
`COc1ccc(C(=O)/C=C/c2cc3ccccc3[nH]c2=O)cc1` showed a growth of 53%.
Work on `C[C@@]1(N2C(=O)OC[C@@H]2c2ccccc2)C(=O)N([C@H](CC(=O)N2CCC(N3CCCCC3)CC2)C(=O)NCc2cccc(C(F)(F)F)c2)[C@@H]1/C=C/c1ccccc1` yielded a growth of 78.9%.
Compound `CCOC(=O)c1cnc2ccc(Br)cc2c1Nc1cccc(S(=O)(=O)NC)c1` has a growth of 96.2%.
With `CCN1CCN(Cc2ccc(NC(=O)Nc3nc4ccc(Oc5ccnc(C(=O)NC)c5)cc4s3)cc2C(F)(F)F)CC1` the growth was -2.46% (active).
With `O=c1c2c3c(sc2n2c(CCl)nnc2n1Cc1ccccc1)CCCC3` the growth was 103%.
`COC(=O)[C@H](C(C)C)n1c(=O)c2cc(OC)c(OC)cc2c2cnc3[nH]ccc3c21` was tested, and the growth was 26.5%.
`CC(=O)Oc1ccc(Nc2c3ccccc3nc3ccccc23)cc1` was tested, and the growth was 3.92% (active).
With `COc1cc(NCCCCN=C(N)NC(N)=NC(C)C)c2ncccc2c1` the growth was 100%.
With `CCN(CC)C12CCCCC1(C)C(C#N)(C#N)C(C#N)=C(N)O2` (stereo unspecified) the growth was 110%.
Work on `O=C(CNC1C2CC3CC(C2)CC1C3)Sc1nnc2sc3ccccc3n12` (stereo unspecified) yielded a growth of 94.2%.
For `COc1ccc(-c2c3c(nc4n[nH]c(-c5ccc(Cl)cc5)c24)-c2ccccc2C(=O)C3=O)cc1`, the growth was 42.5%.
`O=C(/C=C\c1ccc2ccccc2n1)c1cc(Cl)ccc1O` gave a growth of 111%.
With `O=C1c2cc3c(cc2-c2c1c1cc(Cl)c(Cl)cc1c(=O)n2CCCn1ccnc1)OCO3` the growth was -3.8% (active).
In the case of `CC1(C)CC(=O)C(c2c(-c3ccccc3)[nH]c3[nH]c(=S)[nH]c(=O)c23)=C(O)C1`, the growth is reported as 114%.
In the case of `O=C(/C=C/c1cccc(Br)c1)c1ccccc1`, the growth is reported as 82.1%.
In the case of `O=C(CO[N+](=O)[O-])Nc1ccc(C(=O)/C=C/c2ccc(Cl)cc2)cc1`, the growth is reported as 89.3%.
`CN(C)c1ccc(/C=C\C2=[N+](C)c3ccccc3C2(C)C)cc1` was tested, and the growth was -11.6% (active).
With `COc1ccc(CCN2CC=Cn3c2nc2ccccc2c3=O)cc1` the growth was 59.8%.
